According to PubChem BioAssay (EPA / NIEHS):
Active and inactive are the calls of the source. The calls were made as follows: active = hit-call score of the fitted dose curve at least 0.9, where 1 is the maximum; inactive = score below 0.9.

Key:
[1] = BSK_hDFCGF_Proliferation: Cell Proliferation Assessment in the BioMAP Diversity Plus: hDFCGF Assay (AID 2283059); details: primary human foreskin fibroblasts;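 also: curves fitted for both rise and fall of signal versus DMSO baseline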
Summary of the method: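 Total protein read at 560 nm after 0.1% SRB staining of TCA-fixed human skin fibroblasts, […]. Activity is fitted in both directions relative to DMSO as baseline.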

[2] = read-out: Macrophage colony-stimulating factor (MCSF), CSF1 (gene 1435); assay: BSK_hDFCGF_MCSF: BioMAP Diversity Plus: hDFCGF Assay for Macrophage colony-stimulating factor (MCSF) Biomarker Activity (AID 2283060); details: primary human foreskin fibroblasts; actives raise or lower the signal
Summary of the method: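 Primary human foreskin fibroblasts dosed with chemical; 24 h later, M-CSF quantified by ELISA; curves fitted in both directions vs DMSO negative control.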

[3] = BSK_hDFCGF_SRB: Viability Assessment in the BioMAP Diversity Plus: hDFCGF Assay (AID 2283061); details: primary human foreskin fibroblasts;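 also: cells exposed to compound for 24 h before the read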
Summary of the method: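 Readout is SRB absorbance at 560 nm, reflecting total protein in parallel cultures of human foreskin fibroblasts harvested 24 h after chemical dosing. Activity was fitted bidirectionally relative to DMSO.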

[4] = read-out: TIMP metallopeptidase inhibitor 1 (TIMP1), TIMP1 (gene 7076); assay: BSK_hDFCGF_TIMP1: BioMAP Diversity Plus: hDFCGF Assay for TIMP metallopeptidase inhibitor 1 (TIMP1) Biomarker Activity (AID 2283062); details: primary human foreskin fibroblasts; actives raise or lower the signal
Summary of the method: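 Human skin fibroblasts (primary), hDFCGF system; compound exposure 24 h; TIMP-1 by ELISA; bidirectional fit vs DMSO negative control; overt cytotoxicity by SRB in parallel wells.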

[5] = read-out: Monokine induced gamma interferon (MIG), CXCL9 (gene 4283); assay: BSK_hDFCGF_MIG: BioMAP Diversity Plus: hDFCGF Assay for Monokine induced gamma interferon (MIG) Biomarker Activity (AID 2283063); details: primary human foreskin fibroblasts; actives raise or lower the signal
Summary of the method: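 Chemicals were added to primary human foreskin fibroblast cultures, which were sampled 24 h later. MIG levels were then quantified by ELISA and responses fitted in both directions relative to DMSO.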

[6] = read-out: Matrix Metallopeptidase 1 (MMP1), MMP1 (gene 4312); assay: BSK_hDFCGF_MMP1: BioMAP Diversity Plus: hDFCGF Assay for Matrix Metallopeptidase 1 (MMP1) Biomarker Activity (AID 2283064); details: primary human foreskin fibroblasts; actives raise or lower the signal
Summary of the method: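 hDFCGF primary fibroblasts (human foreskin); chemical added; 24 h; MMP1 by ELISA; bidirectional fit vs DMSO.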

[7] = read-out: Vascular cell adhesion molecule 1 (VCAM1), VCAM1 (gene 7412); assay: BSK_hDFCGF_VCAM1: BioMAP Diversity Plus: hDFCGF Assay for Vascular cell adhesion molecule 1 (VCAM1) Biomarker Activity (AID 2283065); details: primary human foreskin fibroblasts; actives raise or lower the signal;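 as to AC50: VCAM-1 protein level quantified by ELISA after 24 h chemical exposure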
Summary of the method: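 Human foreskin fibroblast primary cells, chemical exposure 24 h; VCAM-1 by ELISA; bidirectional fit, DMSO = negative control/baseline.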

[8] = read-out: Plasminogen activator inhibitor-1 (PAI1), SERPINE1 (gene 5054); assay: BSK_hDFCGF_PAI1: BioMAP Diversity Plus: hDFCGF Assay for Plasminogen activator inhibitor-1 (PAI1) Biomarker Activity (AID 2283066); details: primary human foreskin fibroblasts; actives raise or lower the signal
Summary of the method: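 Primary dermal fibroblasts (human foreskin), hDFCGF system; compound 24 h; PAI-1 by ELISA; bidirectional fit vs DMSO control.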

[9] = read-out: Intercellular Adhesion Molecule 1 (ICAM1), ICAM1 (gene 3383); assay: BSK_KF3CT_ICAM1: BioMAP Diversity Plus: KF3CT Assay for Intercellular Adhesion Molecule 1 (ICAM1) Biomarker Activity (AID 2283067); details: primary human keratinocytes with fibroblasts; actives raise or lower the signal
Summary of the method: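 ICAM-1 levels are measured by ELISA 24 h after dosing a primary human co-culture of keratinocytes and foreskin fibroblasts. Activity in either direction is fitted relative to DMSO vehicle.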

[10] = read-out: Interferon-gamma inducible Protein 10 (IP10), CXCL10 (gene 3627); assay: BSK_KF3CT_IP10: BioMAP Diversity Plus: KF3CT Assay for Interferon-gamma inducible Protein 10 (IP10) Biomarker Activity (AID 2283068); details: primary human keratinocytes with fibroblasts; actives raise or lower the signal
Summary of the method: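 Human keratinocyte plus foreskin fibroblast primary co-culture exposed to test chemical for 24 h; IP-10 measured by ELISA. Concentration-response fitted bidirectionally against DMSO control as baseline.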

[11] = BSK_KF3CT_SRB: Viability Assessment in the BioMAP Diversity Plus: KF3CT Assay (AID 2283069); details: primary human keratinocytes with fibroblasts;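 also: total protein by sulforhodamine B staining as a cytotoxicity measure; read 24 h after compound addition; fitted for both signal gain and loss against DMSO baseline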
Summary of the method: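 Keratinocytes co-cultured with foreskin fibroblasts (human primary); chemical added, 24 h; fix 10% TCA, stain 0.1% SRB, A560. Bidirectional fit vs DMSO.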

[12] = read-out: Interleukin-1 alpha (IL1a), IL1A (gene 3552); assay: BSK_KF3CT_IL1a: BioMAP Diversity Plus: KF3CT Assay for Interleukin-1 alpha (IL1a) Biomarker Activity (AID 2283070); details: primary human keratinocytes with fibroblasts; actives raise or lower the signal
Summary of the method: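 Chemicals were dosed onto co-cultured human keratinocytes and foreskin fibroblasts, IL-1a was quantified by ELISA at 24 h, and activity was fitted in both directions relative to DMSO controls.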

[13] = read-out: TIMP metallopeptidase inhibitor 2 (TIMP2), TIMP2 (gene 7077); assay: BSK_KF3CT_TIMP2: BioMAP Diversity Plus: KF3CT Assay for TIMP metallopeptidase inhibitor 2 (TIMP2) Biomarker Activity (AID 2283071); details: primary human keratinocytes with fibroblasts; actives raise or lower the signal
Summary of the method: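 Cells: human keratinocytes co-cultured with foreskin fibroblasts. Treat with chemical, 24 h. Measure TIMP-2 by ELISA; fit curves bidirectionally vs DMSO baseline.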

[14] = read-out: Transforming growth factor beta 1 (TGFb1), TGFB1 (gene 7040); assay: BSK_KF3CT_TGFb1: BioMAP Diversity Plus: KF3CT Assay for Transforming growth factor beta 1 (TGFb1) Biomarker Activity (AID 2283072); details: primary human keratinocytes with fibroblasts; actives raise or lower the signal
Summary of the method: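 Primary human skin cells (keratinocytes, foreskin fibroblasts) were co-cultured, exposed to test chemical and sampled at 24 h. TGF-b1 levels were measured by ELISA and fitted bidirectionally relative to DMSO.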

[15] = read-out: C-C motif chemokine 2 (Homo sapiens) (UniProt P13500); assay: BSK_KF3CT_MCP1: BioMAP Diversity Plus: KF3CT Assay for Monocyte Chemoattractant Protein 1 (MCP1/CCL2) Biomarker Activity (AID 2283073); details: primary human keratinocytes with fibroblasts; actives raise or lower the signal
Summary of the method: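 ELISA readout of MCP-1 after 24 h chemical dosing of a human skin primary co-culture of keratinocytes and foreskin fibroblasts. Activity was fitted in both directions against DMSO.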

[16] = read-out: Matrix Metallopeptidase 9 (MMP9), MMP9 (gene 4318); assay: BSK_KF3CT_MMP9: BioMAP Diversity Plus: KF3CT Assay for Matrix Metallopeptidase 9 (MMP9) Biomarker Activity (AID 2283074); details: primary human keratinocytes with fibroblasts; actives raise or lower the signal;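 as to AC50: MMP9 protein level quantified by ELISA in the co-culture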
Summary of the method: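 Human keratinocyte/foreskin fibroblast co-culture; compound added; 24 h; MMP-9 by ELISA; bidirectional fit vs DMSO baseline.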

[17] = read-out: urokinase plasminogen activator (uPA), PLAU (gene 5328); assay: BSK_KF3CT_uPA: BioMAP Diversity Plus: KF3CT Assay for urokinase plasminogen activator (uPA) Biomarker Activity (AID 2283075); details: primary human keratinocytes with fibroblasts; actives raise or lower the signal
Summary of the method: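 ELISA readout of uPA, analyzed for signal gain or loss relative to DMSO, from a human primary keratinocyte–foreskin fibroblast co-culture measured 24 h after chemical treatment.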

[18] = read-out: CD40, CD40 (gene 958); assay: BSK_LPS_CD40: BioMAP Diversity Plus: LPS Assay for CD40 Biomarker Activity (AID 2283076); details: primary human HUVEC with PBMC; actives raise or lower the signal
Summary of the method: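 Cells were dosed, incubated 24 h, then assayed for CD40 by ELISA. Gain or loss of signal was analysed relative to DMSO controls. The culture paired human umbilical vein endothelium with peripheral blood mononuclear cells.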

[19] = read-out: Interleukin-8 (IL8), CXCL8 (gene 3576); assay: BSK_LPS_IL8: BioMAP Diversity Plus: LPS Assay for Interleukin-8 (IL8) Biomarker Activity (AID 2283078); details: primary human HUVEC with PBMC; actives raise or lower the signal
Summary of the method: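 Readout is IL-8 by ELISA, taken 24 h after compounds were added to LPS-stimulated endothelial/PBMC co-cultures. Both increases and decreases relative to DMSO control were scored through bidirectional fitting.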

[20] = read-out: E-selectin (Homo sapiens) (UniProt P16581); assay: BSK_LPS_Eselectin: BioMAP Diversity Plus: LPS Assay for Eselectin Biomarker Activity (AID 2283077); details: primary human HUVEC with PBMC; actives raise or lower the signal
Summary of the method: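 Primary human vascular co-culture (endothelium plus PBMC) was dosed with chemical, then E-selectin quantified by ELISA at 24 h. Endpoint values derive from bidirectional curve fitting relative to DMSO.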

Measured: AC50

Chain of E-selectin (Homo sapiens) (P16581 whole entry, looked up): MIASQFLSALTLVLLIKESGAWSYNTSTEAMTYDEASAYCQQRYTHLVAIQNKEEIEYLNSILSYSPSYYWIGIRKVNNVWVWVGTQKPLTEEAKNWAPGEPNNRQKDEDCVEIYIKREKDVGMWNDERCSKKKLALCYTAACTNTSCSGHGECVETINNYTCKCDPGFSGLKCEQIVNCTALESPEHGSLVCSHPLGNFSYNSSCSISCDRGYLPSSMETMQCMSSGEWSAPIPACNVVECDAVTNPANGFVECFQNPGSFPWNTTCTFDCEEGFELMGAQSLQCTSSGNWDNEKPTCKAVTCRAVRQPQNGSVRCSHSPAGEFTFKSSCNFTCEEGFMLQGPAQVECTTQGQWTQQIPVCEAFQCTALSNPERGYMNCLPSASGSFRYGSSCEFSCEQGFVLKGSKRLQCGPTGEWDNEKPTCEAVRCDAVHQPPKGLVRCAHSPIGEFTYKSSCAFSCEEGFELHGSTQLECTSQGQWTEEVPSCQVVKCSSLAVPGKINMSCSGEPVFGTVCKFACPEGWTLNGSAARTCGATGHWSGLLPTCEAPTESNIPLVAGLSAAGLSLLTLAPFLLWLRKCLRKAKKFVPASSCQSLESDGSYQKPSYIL

CCCCOCCOP(=O)(OCCOCCCC)OCCOCCCC
active: [14] 0.016 µM | [16] 3.97 µM
not listed: [20]
inactive: all other assays above

O=C(O)C=CC(F)(C(F)(F)F)C(F)(F)F
not listed: [8] | [14] | [16]
inactive: all other assays above

CCCN(CCC)c1c([N+](=O)[O-])cc(C(C)C)cc1[N+](=O)[O-]
active: [1] 13.3 µM | [2] 6.75 µM | [3] 13.9 µM | [5] 9.44 µM | [7] 14.3 µM | [8] 20 µM | [18] 31 µM | [20] 30.8 µM | [19] 31.9 µM
inactive: [4] | [6] | [11] | [12] | [13] | [14] | [15] | [17]

Nc1ccc([N+](=O)[O-])cc1Cl
not listed: [8] | [16] | [20]
inactive: all other assays above

COP(N)(=S)OC
not listed: [9] | [10] | [20]
inactive: all other assays above

O=C(O)C(F)(F)OC(F)(F)C(F)(F)OC(F)(F)C(=O)O
not listed: [9] | [10] | [14] | [16]
inactive: all other assays above
